# G9a block: qHTS Assay for Inhibitors of Histone Lysine Methyltransferase G9a; Histone-lysine N-methyltransferase EHMT2 (Homo sapiens), Q96KQ7; G9a H3K9 monomethylation, AlphaScreen, 2 h; Potency, µM (series often up to 102 µM), for inactives: top-dose activity, negative = inhibition, most hits filed as inhibitors; 8.8% of 350,000 active; AID 504332, 2011; also: % is scaled to controls: 0 for no effect and ±100 for the full control effect; nearly all actives have a fitted effect of over 75% in size
#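 AlphaScreen read-out: biotin-H3K9 peptide (500 nM) methylation by 20 nM enzyme with 20 uM SAM, 2 h at room temperature after 15 min compound preincubation; anti-monomethyl H3K9 antibody plus donor/acceptor beads, 10 min dark.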
# HP1b chromo inh: HTS for Inhibitors of HP1-beta Chromodomain Interactions with Methylated Histone Tails; Chromobox protein homolog 1 (Homo sapiens), P83916; AlphaScreen HP1-beta / biotin-H3K9me3 peptide binding; Potency, µM (series often up to 114 µM), for inactives: at the highest dose activity change, negative = inhibition, hits mostly inhibitors; 0.56% of 390,000 active; AID 540317, 2011; also: nearly all actives have a fitted effect of over 70% in size
#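 AlphaScreen: HP1-beta (50 nM) preformed 30 min with biotin-H3(1-18)K9me3 peptide (50 nM) in PBS pH 7.4, 0.01% Tween-20. Compound added for 30 min at RT, then streptavidin donor/nickel chelate acceptor beads (10 ug/mL) for 30 min.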
# GLS inh: qHTS for Inhibitors of Glutaminase (GLS). GLS enzymatic activity, qHTS titration. Potency, µM (titrated, usually from 45.5 µM), without a hit: at the top dose activity change, negative = inhibition, most hits filed as inhibitors. 0.21% of 410,000 active. AID 624170, 2012; also: % is scaled to controls: 0 for no effect and ±100 for the full control effect
#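 Glutamate formation by hKGA was monitored fluorometrically using coupled glutamate oxidase, HRP and Amplex Red. Substrate was added as 1 mM L-glutamine solution; incubation was 30 min at RT after an initial read.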
# JMJD2A Tudor: qHTS Assay for Inhibitors of JMJD2A-Tudor Domain; Lysine-specific demethylase 4A (Homo sapiens), O75164; Potency, µM (highest dose often 114 µM), for inactives: top-dose activity change, negative = inhibition, hits mostly inhibitors; 4.4% of 390,000 active; AlphaScreen JMJD2A-Tudor / H3K4me3 peptide binding; also: % is scaled to controls: 0 for no effect and ±100 for the full control effect; nearly all actives have a fitted effect of over 50% in size
# BAZ2B block: qHTS Assay for Inhibitors of BAZ2B; AlphaScreen BAZ2B-H3K14Ac peptide displacement; Potency, µM (series often up to 114 µM), for the others: at the highest dose activity change, negative = inhibition, actives largely listed as inhibitors; Bromodomain adjacent to zinc finger domain protein 2B (Homo sapiens), Q9UIF8; 4.4% of 360,000 active; also: % is scaled to controls: 0 for no effect and ±100 for the full control effect; nearly all actives have a fitted effect of over 60% in size
#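 Compounds, titrated to a top concentration of 110 uM, were incubated 30 min at room temperature with preformed BAZ2B/acetyl-K14 H3 peptide complex (50 nM each). Proximity signal was measured by AlphaScreen after 20 min with beads.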
# * marks the source's active call; other numbers are inactive results; ? = inconclusive; nt = no result shown; [ ] = another dose, or the depositor's remark. In the library only some 10% were active in any assay of this set; here they are far more common. Calls follow the shape of the dose curve; as a rule, active = well fitted curve in the direction sought with a large enough effect; inconclusive = small, poorly fitted or top-dose-only effect, or another doubt; inactive = no such curve, though single readings can be large; an effect the other way counts as inactive or inconclusive. Potency is read from the fitted curve at half-maximal effect.
SMILES,G9a block,HP1b chromo inh,GLS inh,JMJD2A Tudor,BAZ2B block
CN(CCc1ccccc1)C(=O)c1cccc(NC(=O)Cc2cccc([N+](=O)[O-])c2)c1,nt,16%,6%,-28%,nt
CCOC(CNC(=O)CN1C(=O)COc2ccc(S(=O)(=O)N3CCCC3)cc21)OCC,7%,28%,-5%,1%,-13%
COc1ccc(CNC(=O)CN(C(=O)c2ccc(CN3CCOCC3)o2)C2CCCC2)cc1,3.5µM*,30%,3%,-10%,-3%
CS(=O)(=O)c1ccccc1C(=O)Nc1cc2c(cc1C(=O)O)OCCCO2,50µM*,20%[57 µM],0%,-30%,3%
CCCCn1c(N)c(N(CCOC)C(=O)c2ccc(Br)s2)c(=O)[nH]c1=O,-14%,89%,-2%,5%,11%
COc1ccc(C(=O)c2coc(-c3ccccc3C(=O)O)c2C(=O)O)cc1,14%[59 µM],22%,16%,-18%,2%
CCCC(c1nnnn1CS(=O)(=O)c1ccc(C)cc1)N1CCN(C2CCCC2)CC1 (stereo not given),50µM*,-14%,8%,?,-25%
O=C(O)c1c2c(nc3ccccc13)/C(=C/c1ccc(OC(F)F)cc1)CCC2,?,25%,-3%,1%,-2%
Cc1ccc(C(=O)NC(=S)/C=C2\N(C)c3ccccc3C2(C)C)cc1,14µM*,13µM*,13%,22µM*,13µM*
O=C(NCC(c1ccco1)N1CCc2ccccc21)c1c(F)cccc1F (stereo not given),13%[2.33 µM],6%,4%,-6%,?
C/C=C\C=C/C(=O)Nc1cccc(C2=NOC3(C2)C[C@@H](C(N)=O)N(C(=O)C2(C)CC2)C3)c1 (stereo not given in full),?,-33%,-4%,?,-5%
CCCN1C2=C(C(=O)CC(C)(C)C2)C(c2ccc(F)cc2)C2=C1c1ccccc1C2=O (stereo not given),11µM*,?,-3%,-30%,?
COc1cccc(-c2cc(C(F)(F)F)nc(-n3ccc([N+](=O)[O-])n3)n2)c1,28%,35%,8%,-13%,15%
CCCN1CCN(C(=S)Nc2ccc3nc(N4CCN(CC)CC4)cc(C)c3c2)CC1,45µM*,-7%,0%,-26%,-19%
Fc1ccc(Nc2c(-c3ccccn3)nc3ccc(Cl)cn23)cc1,-2%[59 µM],33%,22%,?,?
Oc1c(CN2CCOCC2)cc(CN2CCOCC2)c(O)c1CN1CCOCC1,nt,8.9µM*,27%,7.9µM*,nt
CC1=NN(c2ccccc2)C(=O)/C1=C/c1cccs1,32µM*,?,-1%,40µM*,16µM*
O=S(=O)(c1cccc(Cl)c1)N1CCN(c2nc(-c3ccccc3)nc3ccccc23)CC1,nt,26%,nt,-9%,nt
CCCCOc1ccc(CSC(=N)N)cc1Cl,3%,9%,20µM*,-7%,-2%
O=C(Nc1ccc([N+](=O)[O-])cc1)C(=O)Nc1cccc(C(=O)O)c1,-32%,26%,-2%,-17%,-18%
COc1cc(/C=C2\SC(=O)N(CCN)C2=O)ccc1OS(=O)(=O)c1cc(C)ccc1C,28µM*,?,?,28µM*,?
COc1ccc(NC(=O)COC(=O)c2ccccc2SCC(=O)N2CCCC2)cc1,40µM*,29%,8%,4%,4%
Cc1ccc(/C=N/n2c(C)n[nH]c2=S)o1,?,15%,2%,5µM*,-5%
Cc1ccc(-c2cc(C(=O)Nc3cccc(S(=O)(=O)N(C)C)c3)c3ccccc3n2)o1,8.9µM*,0%,0%,?,3%
COCCN1Cc2cc3cc(C)ccc3nc2SC1=Nc1ccc(OC)cc1,45µM*,28%,0%,-26%,-34%
Cc1ccc2c(c1)c1ncnc(N3CCOCC3)c1n2C,-6%,21%,2%,?,0%
CCOC(=O)C(=O)N1CCN(c2ccccc2OC)CC1,5%[59 µM],34%,-6%,-1%,-15%
COc1ccc(/C=N/n2c(-c3n[nH]c4c3CCC4)n[nH]c2=S)cc1OC,?,-16%,-16%,1.4µM*,-30%

# High-throughput results: PubChem, National Center for Advancing Translational Sciences (NCATS)
